Source: PubChem BioAssay (EPA / NIEHS)
The source made the active and inactive calls. How the source made its calls: active means hit-call score of the fitted dose curve at least 0.9, where 1 is the maximum; inactive means score below 0.9.

Assay: ATG_NFI_CIS: Attagene CIS-FACTORIAL HepG2 Assay for human Nuclear Factor I (NFI) (AID 2282989)
Settings: HepG2 cis-regulatory reporter, NFI response element transcription; actives raise or lower the signal
Experimental: ATG_CIS is a cell-based, multiplexed-readout assay that uses HepG2, a human liver cell line, with measurements taken at 24 hours after chemical dosing in a 24-well plate.ATG_NFI_CIS is one of 52 assay component(s) measured or calculated from the ATG_CIS assay. It is designed to make measurements of mRNA induction, a form of inducible reporter, as detected with fluorescence intensity signals by Reverse transcription polymerase chain reaction (RT-PCR) and Capillary electrophoresis technology.Data from the assay component ATG_NFI_CIS was analyzed into 1 assay endpoint. This assay endpoint, ATG_NFI_CIS, was analyzed with bidirectional fitting relative to DMSO as the negative control and baseline of activity. Using a type of inducible reporter, measures of mRNA for gain or loss-of-signal activity can be used to understand the reporter gene at the transcription factor-level as they relate to the gene NFIA. Furthermore, this assay endpoint can be referred to as a primary readout, because this assay has produced multiple assay endpoints where this one serves a reporter gene function. To generalize the intended target to other relatable targets, this assay endpoint is annotated to the dna binding intended target family, where the subfamily is nuclear factor I.
Human liver HepG2 cells are transiently transfected with multiple reporter transcription units (MRTUs) in 6-well plates using FuGene 6 reagent (Roche; 3 ml FuGene/1 mg DNA). The MRTU constructs are regulated by a cis-regulating element (promoter). […] A major difference between the CIS and TRANS system is that in CIS activities of endogenous TFs are measured, whereas the TRANS assay evaluates changes in activities of exogenous, chimeric NR-Gal4 proteins. […] At the end of 24 hour incubation, total RNA was isolated using TriZol reagent (Invitrogen). The isolated RNA is then reverse-transcribed using oligo(dT) primer and Mo-MLV reverse transcriptase (Invitrogen) with DNAse I (Ambion) treatment for 30 min. The one-tenth of the produced cDNA was amplified by PCR using Taq DNA polymerase (Invitrogen) and two reporter sequence-specific primers. The PCR products were fluorescently labeled by primer extension with 6-arboxyfluorescein (6-FAM) 5'-labeled reporter sequence-specific primer (2 min at 95 C, 20 s at 68 C and 10 min at 72 C) and these products were digested with 5U of HpaI (New England Biolabs) for 2h at 37 C. The fragments were purified using Qiaquick PCR columns (Qiagen), analyzed on an ABI 3130xL genetic analyzer (Applied Biosystems) with peak positions identified by using a set of X-rhodamine (ROX)-labeled MapMarker1000 molecular weight standards (BioVentures). The raw capillary electrophoresis data was processed using Attagraph software (Attagene).

Structure (SMILES) | outcome | AC50
Nc1cccc(C(F)(F)F)c1 | inactive | 
CCOC(=O)[C@H](C)O | inactive | 
c1ccc2c(c1)ccc1ncccc12 | inactive | 
c1ccc2c(c1)ccc1cc3c(ccc4ccccc43)cc12 | inactive | 
CCCCCC/C=C\CCCCCCCC(=O)O | inactive | 
Cn1c([N+](=O)[O-])cnc1COC(N)=O | inactive | 
CCc1nccnc1C | inactive | 
CCCOCCOCCOCCO | inactive | 
O=C(O)CCCCCCCCCC(=O)O | inactive | 
CN(C)c1ccc(C(=N)c2ccc(N(C)C)cc2)cc1 |  | 0.162 µM (active)
Cc1cc(C)c(C)cc1C | inactive | 
Cc1cc(=O)n(-c2ccccc2)n1C | inactive | 
CC1=NN(c2cc(S(=O)(=O)O)ccc2Cl)C(=O)C1N=Nc1ccccc1 (stereo not given) | inactive | 
C=C(C)C(=O)OCC(C)C | inactive | 
CCCCCCOC(=O)C(C)CC (stereo not given) | inactive | 
CCCc1ccc(OC)cc1 | inactive | 
CCOC(=O)Cc1cccc2ccccc12 | inactive | 
C=CC(=O)OCCOC1C2CCC1C1CC=CC12 (stereo not given) | inactive | 
CCCCNc1ccc(NCCCC)c2c1C(=O)c1ccccc1C2=O | inactive | 
CCN(CC)c1ccc(C(=O)c2ccccc2C(=O)O)c(O)c1 | inactive | 

Structure (SMILES) | outcome | AC50
COC(=O)c1cc(Cl)ccc1[N+](=O)[O-] | inactive | 
O=C(O)CCCC[C@@H]1SC[C@@H]2NC(=O)N[C@@H]21 | inactive | 
O=P(O)(O)Oc1ccccc1 | inactive | 
C[C@]12CCC(=O)C=C1CC[C@@H]1[C@@H]2C(=O)C[C@@]2(C)[C@H]1CC[C@]2(O)C(=O)CO | inactive | 
Nc1ccc(-c2ccc(F)cc2)cc1 | inactive | 
O=c1cc(-c2ccccc2)oc2ccccc12 | inactive | 
CCOc1nc(F)cc2nc(S(=O)(=O)Nc3c(Cl)cccc3C(=O)OC)nn12 | inactive | 
COC(=O)C1=C(C)NC(C)=C(C(=O)OCC(C)C)C1c1ccccc1[N+](=O)[O-] (stereo not given) | inactive | 
CC(=O)CC(N)=O | inactive | 
CC(=O)OCc1ccco1 | inactive | 
CNC(=S)N(C)C | inactive | 
NC(=O)N=NC(N)=O | inactive | 
CC(C)=CCC[C@H](C)CCO | inactive | 
Cc1ccc(C2OC[C@@H]3OC(c4ccc(C)cc4)O[C@H]([C@H](O)CO)[C@@H]3O2)cc1 (stereo not given in full) | inactive | 
CCCCCCCCCCCCCCCC[N+](C)(C)CC | inactive | 
S=C(NC1CCCCC1)NC1CCCCC1 | inactive | 
O=C(Oc1ccccc1)c1ccc2ccccc2c1O | inactive | 
CC(=O)Nc1ccc2c(c1)Cc1cc(NC(C)=O)ccc1-2 | inactive | 
C=COCCCC | inactive | 
CCOC(=O)c1ccccc1C(=C1C=C(Br)C(=O)C(Br)=C1)c1cc(Br)c(O)c(Br)c1 |  | 22.4 µM (active)
